The list is not random: actives were taken first. Their share in the collection is about 6.5%.
LASV entry inh: inhibitors of Lassa virus binding or cell entry | Lassa virus pseudotype entry inhibition, cell reporter | Potency, µM (doses to about 37.9 µM), for the others: at the top dose activity change, negative = inhibition, hits mostly inhibitors | 300,000 compounds, 1.2% hits | AID 540256; calls by dose curve; tested in HEK293 cells; also: potency is read from the fitted curve at half-maximal effect; nearly all actives have a fitted effect of over 50% in size
Vaccinia mCherry: vaccinia inhibition (mCherry reporter); AID 720579; Potency, µM (doses to about 36.5 µM), for the others: at the highest dose activity change, negative = inhibition, usual class: inhibitors; 310,000 compounds, 0.63% hits; Vaccinia virus mCherry reporter infection, fluorescence; calls by dose curve; tested in A549 cells; also: potency is read from the fitted curve at half-maximal effect; nearly all actives have a fitted effect of over 35% in size
FMDV inh: antivirals against foot and mouth disease virus; FMDV antiviral cell-based qHTS; Potency, µM (series often up to 57.9 µM), without a hit: top-dose activity change, negative = inhibition, usual class: inhibitors; 410,000 compounds, 1.2% hits; AID 1159524; calls by dose curve; tested in HEK293T cells; also: read-out not given here; potency is read from the fitted curve at half-maximal effect; nearly all actives have a fitted effect of over 45% in size
MARV entry inh: inhibitors of Marburg virus binding or cell entry | Marburg virus pseudotyped entry inhibition, cell reporter | Potency, µM (titrated, usually from 37.8 µM), for inactives: at the highest dose activity change, negative = inhibition, most hits filed as inhibitors | 300,000 compounds, 1.8% hits | AID 540276; calls by dose curve; tested in HEK293 cells; also: potency is read from the fitted curve at half-maximal effect
HCMV inh: inhibitors of human cytomegalovirus | HFF cells, HCMV-luciferase reporter, 72 h; active compounds read low | activity change, negative = inhibition, % at 57.5 µM | 410,000 compounds, 4.5% hits; in the data active = activity change below about -60%; inconclusive = no clear call, values can overlap the other calls; inactive = above about -39%
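After 16 h attachment at 37C, HFF cells received test compound and HCMV-luciferase (1 PFU/cell); reporter luminescence read 72 h later, data normalized against buffer-only and known inhibitor Salinomycin.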
VACV Venus inh: inhibitors of vaccinia virus (Venus reporter). Vaccinia virus Venus reporter expression, fluorescence. Potency, µM (highest dose often 36.5 µM), for the others: top-dose activity change, negative = inhibition, actives largely listed as inhibitors. 330,000 compounds, 0.46% hits. AID 720580; calls by dose curve; tested in A549 cells; also: potency is read from the fitted curve at half-maximal effect; nearly all actives have a fitted effect of over 30% in size
An asterisk follows results filed as active; i = inactive; ? = inconclusive; . = no result shown; [ ] = remark or other dose. % is scaled to controls: 0 for no effect and ±100 for the full control effect.

SMILES	LASV entry inh	Vaccinia mCherry	FMDV inh	MARV entry inh	HCMV inh	VACV Venus inh
Nc1ccc(C(=O)N2CCN(S(=O)(=O)c3ccc(Br)cc3)CC2)cc1[N+](=O)[O-]	-2.5%	-24.3%	-13.8%	-0.7%	-60.9*	-28.5%
COc1ncc2ncc(=O)n(C)c2n1	.	.	-6.9%	.	.	.
CCCSC(=S)c1c(C)[nH]n(-c2ccccc2)c1=O	?	-15.7%	3.7%	?	-79.0*	?
Cc1ccccc1S(=O)(=O)Cc1ccc(C(=O)N2CCN(c3cccc(C)c3C)CC2)o1	3.55µM*	-28.4%	25.1µM*	?	-20.0	?
O=C(CNC(=O)c1ccccc1F)OCC(=O)N1CCCCC1	-1.8%	-8.0%	-16.2%	-2.2%	-61.8*	-0.8%
CCOC(=O)Cc1ccc(NC(=O)n2ncc3c(C)cccc32)cc1	.	-9.9%	21.3%	-0.4%[46.1 µM]	-74.5*	-10.2%
CCCCNc1ncnc2oc(-c3ccco3)c(-c3ccco3)c12	.	-24.5%	.	.	.	-29.8%
Cc1sc2ncnc(Nc3ccc(N4CCOCC4)cc3)c2c1-c1ccccc1	.	-25.8%	-11.7%	-3.2%	?	?
CN(C)CCCNc1nccc(-c2c(-c3ccc(F)cc3)nn3cc(C(F)(F)F)ccc23)n1	22.3µM*	.	.	.	.	.
CC1CC(C)CN(C(=O)/C=C/c2ccc([N+](=O)[O-])s2)C1 (centres undefined)	.	?	?	.	-86.6*	?
CN1CCc2cccc3c2[C@H]1Cc1ccc(O)c(O)c1-3	?	i	?	-26.8%	-66.3*	-22.0%
CCOc1ccc(C2C3=C(Nc4nc(N)[nH]c(=O)c42)c2ccccc2C3=O)cc1 (centres undefined)	24.6%	i	7.2%	?	-21.9	-5.7%
C[C@]12CC[C@H](O)C[C@H]1CCC1C2CC[C@]2(C)[C@@H](c3ccc(=O)oc3)C[C@H]3O[C@]132 (some centres undefined)	.	1.26µM*	.	.	.	1.12µM*
O=C1C(F)=CC(COC(c2ccccc2)(c2ccccc2)c2ccccc2)OC1n1cc(F)c(=O)[nH]c1=O (centres undefined)	5.62µM*	10µM*	3.16µM*	?	-98.9*	?
Cc1ccccc1NC(=O)Nc1nc(CN(C)C)cs1	.	5.5%	1.3%	.	-8.6	-4.2%
Fc1ccccc1C1c2[nH]c3ccccc3c2CCN1Cc1cccn1-c1ncccn1 (centres undefined)	?	?	12.9%	3.16µM*	?	11.3%
Cc1cccc(/C=C/C(=O)c2cc(Br)ccc(=O)c2O)c1	?	.	?	?	-104.3*	-2.6%
O=C1CC2OCC=C3CN4CCC56c7ccccc7N1C5C2C3CC46 (centres undefined)	.	.	-15.9%	.	.	.
CC1CN(C(=O)/C=C/c2ccccc2[N+](=O)[O-])CC(C)O1 (centres undefined)	0.0%	-6.5%	-2.1%	-0.3%[46.1 µM]	?	2.4%
C[C@]12CCC3C(CC[C@H]4C[C@@H](O)CC[C@]34C)C1CCC2=O (some centres undefined)	-8.9%[46.1 µM]	6.5%	-28.3%	0.1%	.	-6.9%
Cc1ccc(C)c(S(=O)(=O)N2CCCCC2CCNC(=O)C(=O)NCc2ccco2)c1 (centres undefined)	-24.7%	?	?	?	-33.0	?
Cc1ccnc(NC(=O)/C=C/c2ccccc2Cl)c1	?	-12.2%	?	2.59µM*	-1.6	2.7%
CN(C)Cc1csc(NC(=O)Nc2ccccc2C(C)(C)C)n1	.	-12.1%	-14.3%	.	-76.0*	-8.7%
COc1ccccc1OC(=O)c1cc2ccccc2oc1=O	?	-21.8%	19.1%	?	22.6	5.2%
CC1O[C@@H](OC2CC[C@@]3(C=O)C4CC[C@]5(C)C(C6=CC(=O)OC6)CC[C@@]5(O)C4CC[C@]3(O)C2)C(O)C(O)C1O (some centres undefined)	.	25.1µM*	0.0%	.	.	0.0447µM*
SMILES	LASV entry inh	Vaccinia mCherry	FMDV inh	MARV entry inh	HCMV inh	VACV Venus inh
CC(C)Cn1c(N)c(C(=O)NCC2CCCO2)c2nc3ccccc3nc21 (centres undefined)	-26.5%	10µM*	?	?	-20.0	10µM*
COc1cc2c(cc1OC)C1[C@H]3C(=CC[C@H]1OC2O)CCN3C (some centres undefined)	.	i	-3.9%	.	-102.6*	-10.0%
CCN(CC)S(=O)(=O)c1ccc(C)c(C)c1	-2.8%	.	8.9%	-4.2%	-10.7	.
Cc1cc(C)nc(SCC(=O)c2ccc(O)c(O)c2)n1	.	?	7.8%	.	7.3	-21.9%
COc1cc(Nc2nccc(Nc3ccc4c(C)[nH]nc4c3)n2)cc(OC)c1OC	25µM*	.	.	.	.	.
COc1ccccc1NC(=O)Nc1nc(CC(=O)NCc2c(F)cccc2F)cs1	?	-5.2%	-9.0%	?	-1.3	-19.4%
CCN1C(=O)C[C@H](N2CCN(c3ccc(OC)cc3)CC2)C1=O	.	.	.	10.1%	.	.
Nc1sc(-c2ccccc2)n[n+]1Cc1cccc2cccnc12	.	.	-26.4%	5.6%	-99.1*	.
CCCOc1ccc(C2C3=C(Nc4nc(N)[nH]c(=O)c42)c2ccccc2C3=O)cc1 (centres undefined)	.	.	19.4%	.	-67.3*	.
O=C1CC2OCC=C3CN4CCC56c7cc([N+](=O)[O-])ccc7N1C5C2C3CC46 (centres undefined)	.	i	2.3%	.	-88.2*	-1.2%
CCOC(=O)c1c(NC(=O)C2CCCCC2C(=O)O)sc2c1CCCC2 (centres undefined)	.	.	.	-12.1%	.	.
Cc1cc(C)nc(NC(=S)NC(=O)c2ccccc2F)n1	9.4%	i	19.1%	0.2%[46.1 µM]	14.2	4.3%
c1ccc(-c2nc3nonc3nc2-c2ccccc2)cc1	-25.5%	-20.1%	?	?	-78.0*	-9.3%
CCCCCCC(=O)N1C/C=C\C(c2ccc(OC)cc2)N(Cc2ccc(F)cc2)C(=O)[C@H]1Cc1ccccc1 (some centres undefined)	.	-9.3%	?	.	-93.2*	?
CCOC(=O)c1cc(-c2ccccc2)n(CCCC(=O)Nc2ccc(C)c(Cl)c2)c1C	15.4%[46.1 µM]	i	-27.7%	.	0.0	-7.2%
CC(=O)c1cccc(NC(=O)Cc2cccs2)c1	3.8%	.	24.7%	13.9%	21.8	.
COc1cc2c(cc1OC)C(C)N(C(=O)c1cc(Cl)nc(Cl)c1)CC2 (centres undefined)	.	.	-28.7%	.	42.3	.
Cc1ccc(Cl)cc1N1CCN(C(=O)c2ccc(CS(=O)(=O)c3ccc(Br)cc3)o2)CC1	-0.8%[46.1 µM]	4.5%	?	?	-68.0*	-10.6%
CNc1ccccc1C(C)(C)c1cc(-c2cccc(Br)c2)no1	?	i	?	?	?	88.6%
O=S(=O)(NCC1CCCO1)c1ccc(-c2ccc(Cl)cc2)cc1 (centres undefined)	?	-17.5%	37.0%	?	-60.4*	-16.9%
Cc1sc2ncnc(N3CCN(Cc4ccccc4)CC3)c2c1-c1ccccc1	?	-8.6%	28.2µM*	3.3%[46.1 µM]	-21.0	0.3%
O=C(C(=C1N(Cc2ccc(Cl)nc2)CCN1Cc1ccc(Cl)nc1)[N+](=O)[O-])C(Cl)Cl	.	.	-3.1%	.	-4.4	.
